Source: the supplement of paper PMC13380429

Test system: Vero E6 infected with SARS-CoV-2
Assay: morphology score (similarity to uninfected cells); higher = more like uninfected cells
Conditions: 24 h

With `Cc1nc(-c2ccc(OCC(C)C)c(C#N)c2)sc1C(=O)O` [febuxostat] (10 µM) as the compound, how does the morphology score read?
Its morphology score is 0.0407.

With `CC(=O)NC1CCSC1=O` (centres undefined) [citiolone] (10 µM) as the compound, how does the morphology score read?
Its morphology score is -0.0164.

How did the morphology score turn out when `CC(CNC1CCCCC1)OC(=O)c1ccccc1` (centres undefined) [hexylcaine] (10 µM) was run?
Its morphology score is -0.0327.

Which morphology score does the source give for `Cn1ncc(Cl)c1-c1cc(C(=O)N[C@H](CN)Cc2ccc(F)c(F)c2)oc1Cl` [uprosertib] (10 µM) here?
The morphology score was 0.441.

How did the morphology score turn out when `CC(C)(O)CC(=O)NCCn1ccc2ncnc(Nc3ccc(Oc4cccc(C(F)(F)F)c4)c(Cl)c3)c21` (10 µM) was run?
The morphology score was -0.138.

Which morphology score does the source give for `CNC(=O)c1ccccc1Sc1ccc2c(/C=C/c3ccccn3)n[nH]c2c1` [axitinib] (10 µM) here?
The morphology score was 0.563.

With `CC(=O)NC[C@H]1CN(c2ccc(-c3ccc(CNCc4cnn[nH]4)cc3)c(F)c2)C(=O)O1` [radezolid] (10 µM) as the compound, how does the morphology score read?
Its morphology score is 0.0332.

Which morphology score does the source give for `O=C1OC2(c3ccccc31)c1cc(I)c(O)c(I)c1Oc1c2cc(I)c(O)c1I` [erythrosine] (0.833333 µM) here?
The morphology score was 0.0913.

For `CC(C)C[C@@H](NC(=O)[C@H](Cc1ccccc1)NC(=O)CNC(=O)[C@@H](C)NC(=O)[C@@H](N)Cc1ccc(O)cc1)C(=O)O` (10 µM), which morphology score is on record?
Its morphology score is 0.159.

For `CNc1nc(C)nc(N[C@H]2CCC[C@@H](C(=O)NCc3ccc(C#N)cc3C(F)(F)F)C2)n1` (10 µM), which morphology score is on record?
Its morphology score is -0.0488.

For `COC1=C2C[C@@H](C)C[C@H](OC)[C@H](O)[C@@H](C)/C=C(\C)[C@H](OC(N)=O)[C@@H](OC)/C=C\C=C(/C)C(=O)NC(=CC1=O)C2=O` [geldanamycin] (0.833333 µM), which morphology score is on record?
Its morphology score is -0.177.

How did the morphology score turn out when `OC(CCN1CCCCC1)(c1ccccc1)C1CCCCC1` (centres undefined) [trihexyphenidyl] (10 µM) was run?
The morphology score was 0.167.

For `C=CCNc1c(O)cc2c(O)c1C[C@@H](C)C[C@H](OC)[C@H](O)[C@@H](C)/C=C(\C)[C@H](OC(N)=O)[C@@H](OC)/C=C\C=C(/C)C(=O)N2` [retaspimycin] (10 µM), which morphology score is on record?
Its morphology score is -0.0349.

How did the morphology score turn out when `C[C@]12C=CC(=O)C=C1CC[C@@H]1[C@@H]2CC[C@]2(C)OC(=O)CC[C@@H]12` [Testolactone] (10 µM) was run?
Its morphology score is 0.176.

With `CCOCOC[C@H](C[C@H](C)C(=O)NO)NC(=O)c1ccc(Oc2ccccc2)cc1` (10 µM) as the compound, how does the morphology score read?
Its morphology score is 0.131.

`CCS(=O)(=O)N(C)[C@H]1c2cc(C#N)ccc2OC(C)(C)[C@@H]1O` [chromanol-293B-(-)-[3R,4S]] (10 µM) was tested. Which morphology score did it give?
The morphology score was 0.135.

`CC(=O)O[C@@H]1CC[C@@]2(C)[C@@H](CC[C@]3(C)[C@@H]2C(=O)C=C2[C@@H]4[C@@H](C)[C@H](C)CC[C@]4(C)CC[C@]23C)[C@@]1(C)C(=O)O` [acetyl-11-keto-beta-boswellic-acid] (10 µM) was tested. Which morphology score did it give?
Its morphology score is 0.104.

`CC(=O)NC1N=C(c2ccccc2)c2ccccc2NC1=O` (centres undefined) (10 µM) was tested. Which morphology score did it give?
The morphology score was 0.189.

For `N[C@@H](Cc1ccc(Cl)cc1)C(=O)O` (racemic) [fenclonine-(+/-)] (10 µM), which morphology score is on record?
The morphology score was 0.00322.

With `CN(C)CC/C=C1/c2ccccc2Sc2ccc(Cl)cc21` [chlorprothixene] (10 µM) as the compound, how does the morphology score read?
The morphology score was 0.434.

`Nc1nc(NCCc2ccc(O)cc2)nc2nc(-c3ccco3)nn12` (10 µM) was tested. Which morphology score did it give?
The morphology score was -0.0969.

For `O=c1cc(-c2ccccc2)oc2cc(O)c(O)c(O)c12` [baicalein] (10 µM), which morphology score is on record?
The morphology score was 0.196.

Which morphology score does the source give for `COc1cccc(OCCCN)c1-c1cc(Nc2cnc(C#N)cn2)n[nH]1` (10 µM) here?
Its morphology score is -0.0952.

How did the morphology score turn out when `COc1cc(C(=O)N2CCOCC2)cc(OC)c1OC` [trimetozine] (10 µM) was run?
Its morphology score is -0.0638.

With `CC(CCc1ccccc1)NCC(O)c1ccc(O)c(C(N)=O)c1` (centres undefined) [labetalol] (10 µM) as the compound, how does the morphology score read?
The morphology score was -0.119.

`Nc1nc2c(cnn2CCc2ccccc2)c2nc(-c3ccco3)nn12` (10 µM) was tested. Which morphology score did it give?
The morphology score was -0.139.

Which morphology score does the source give for `Clc1cccc(Cl)c1NC1=NCCN1` [clonidine] (10 µM) here?
The morphology score was 0.0616.

For `O=C(NCCNCC(O)COc1ccc(O)cc1)N1CCOCC1` (centres undefined) [xamoterol] (10 µM), which morphology score is on record?
Its morphology score is 0.0295.

With `CN(C)CCN(Cc1ccccc1)c1ccccn1` [tripelennamine] (10 µM) as the compound, how does the morphology score read?
Its morphology score is -0.0386.

With `CCc1ccc(OCc2ccccc2C(=O)Nc2ccc3nc(C)cc(N)c3c2)cc1` (0.833333 µM) as the compound, how does the morphology score read?
Its morphology score is 0.313.

Which morphology score does the source give for `C[C@H](Nc1cc(-c2cnn(C)c2)cc(Nc2cnccn2)n1)c1ccc(F)cc1` (0.833333 µM) here?
The morphology score was -0.112.

How did the morphology score turn out when `COc1cccc(NC(=O)/C=C/c2ccc(Cl)cc2)c1` (10 µM) was run?
Its morphology score is -0.0484.

With `COc1ccc([C@@H]2CC(=O)c3c(O)cc(O[C@@H]4O[C@H](CO)[C@@H](O)[C@H](O)[C@H]4O[C@@H]4O[C@@H](C)[C@H](O)[C@@H](O)[C@H]4O)cc3O2)cc1O` [neohesperidin] (10 µM) as the compound, how does the morphology score read?
The morphology score was 0.00505.

How did the morphology score turn out when `CN1C(CCl)Nc2cc(Cl)c(S(N)(=O)=O)cc2S1(=O)=O` (centres undefined) [methyclothiazide] (10 µM) was run?
Its morphology score is 0.0153.

`O=C1C(=Cc2cccnc2)C(=O)c2ccccc21` (10 µM) was tested. Which morphology score did it give?
The morphology score was 0.19.

Which morphology score does the source give for `NC(=O)c1cnccn1` [pyrazinamide] (10 µM) here?
The morphology score was 0.0672.

Which morphology score does the source give for `CCN(CC)C(=O)Nc1ccc(OCC(O)CNC(C)(C)C)c(C(C)=O)c1` (centres undefined) [celiprolol] (10 µM) here?
Its morphology score is 0.118.

For `CN(C)C(=O)Nc1cccc(-c2ccc(N(C)C)cc2)c1` [atglistatin] (10 µM), which morphology score is on record?
The morphology score was 0.11.

How did the morphology score turn out when `FC(F)(F)c1cc(CO[C@H]2CCCN[C@H]2c2ccccc2)cc(C(F)(F)F)c1` (10 µM) was run?
The morphology score was 0.777.
